Screens (PubChem BioAssay)
CYP2C19 act: increases human CYP2C19 enzyme activity | P33261 | 96,000 tested, under 10 active | activation factor at 5 µM | recombinant CYP2C19, luciferin-H EGE luminescence; active compounds read high; 0 = fully inhibited enzyme, 1 = untreated enzyme;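 active = activation factor of at least 2 at 5 µM in the primary screen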
CYP2C9 inhib: inhibitors of human CYP2C9. P11712. CYP2C9 Supersomes, luciferin-H conversion, luminescence. inhibition, % at 5 µM. actives 20% (n = 96,000). AID 777;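 active = blocking of liver enzyme CYP2C9 beyond about 50% at 5 µM, limit read from the data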
Target sequence (P11712 whole entry, looked up): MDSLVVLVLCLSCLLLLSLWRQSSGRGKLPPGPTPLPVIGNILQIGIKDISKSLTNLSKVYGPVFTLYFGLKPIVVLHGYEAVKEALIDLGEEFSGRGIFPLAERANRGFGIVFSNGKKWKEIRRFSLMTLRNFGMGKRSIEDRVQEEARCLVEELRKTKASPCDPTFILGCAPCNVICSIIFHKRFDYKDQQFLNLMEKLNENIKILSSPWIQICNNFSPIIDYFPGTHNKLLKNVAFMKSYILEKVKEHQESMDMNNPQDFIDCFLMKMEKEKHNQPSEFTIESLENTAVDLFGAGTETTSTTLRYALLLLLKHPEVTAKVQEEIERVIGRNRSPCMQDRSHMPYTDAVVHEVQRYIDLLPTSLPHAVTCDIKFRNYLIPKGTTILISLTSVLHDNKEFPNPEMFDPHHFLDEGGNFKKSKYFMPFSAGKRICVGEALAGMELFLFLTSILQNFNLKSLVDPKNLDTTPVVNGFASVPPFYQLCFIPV
CYP2C9 activ: activators of human CYP2C9 | P11712 | recombinant CYP2C9, luciferin-H conversion, luminescence; active compounds read high; factor 1 = untreated enzyme, 0 = blocked | activation factor at 5 µM | actives 1.4% (n = 96,000) | AID 1024;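 active = activation factor of 2 or more for CYP2C9 at a 5 µM dose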
CYP2C19 inh: blocks human cytochrome P450 2C19; P33261; inhibition, % at 5 µM; CYP2C19 Supersomes, luciferin-H EGE luminescence, 30 min; actives 21% (n = 96,000);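 active = CYP2C19 inhibition above a set limit at 5 µM in the primary screen, cut at about 50% in these data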
EphB4 ephrin blk: blocks human EphB4 binding to ephrin-B2; P54760; EphB4 LBD / TNYL-RAW-Alexa532 peptide, fluorescence polarization; inhibition, % at 7 µM; actives 0.15% (n = 97,000); AID 720;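 active = inhibition above the screen-wide mean inhibition plus 3 SD, cut at about 15% in these data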
Numbers stand for hits; i = inactive; nt = no result shown. Hits are enriched below; roughly 27% of the tested compounds scored in any of these assays.

SMILES	CYP2C19 act	CYP2C9 inhib	CYP2C9 activ	CYP2C19 inh	EphB4 ephrin blk
CCOC(=O)Cn1c(=O)oc2cc(S(=O)(=O)NCCc3ccc(C)cc3)ccc21	i	70	i	50	i
Nc1nc(-c2ccco2)cs1	i	i	i	i	i
O=C(CN1C(=O)COc2ccccc21)N(Cc1cccnc1)Cc1cccc(F)c1	i	91	i	87	i
CN(C)S(=O)(=O)c1cccc(C(=O)OCC(=O)N2c3ccccc3NC(=O)C2(C)C)c1	i	i	i	i	i
COc1cccc(-n2c(SCC(=O)Nc3cc(C)on3)nc3c([nH]c4ccccc43)c2=O)c1	i	54.3	i	i	i
CCCNc1nc(C)nc2c1cnn2CCc1ccccc1	i	i	i	88.6	i
COc1ccc(NC(=O)C2CCCN2S(=O)(=O)c2ccc(F)cc2)cc1 (stereo not drawn)	i	92.6	i	64.2	i
CC(=O)Nc1cccc(C(=O)OC(C(=O)c2ccc(C)cc2)c2ccccc2)c1 (stereo not drawn)	i	76	i	i	i
CS(=O)(=O)N(CC(=O)NCCc1ccccc1)C1CCCCC1	i	i	i	i	i
O=C(C1COc2ccccc2O1)N1CCN(c2ccccc2)CC1 (stereo not drawn)	i	75	i	85	nt
COc1ccc(C2CC(C(F)(F)F)n3nc(C(=O)O)cc3N2)cc1OC (stereo not drawn)	i	i	i	i	i
CCC(C)(C)n1nnnc1C(c1cc2cc(C)cc(C)c2[nH]c1=O)N1CCN(Cc2ccc3c(c2)OCO3)CC1 (stereo not drawn)	i	80	i	i	i
Clc1ccc(Cn2nnc(-c3ccccc3)n2)cc1	nt	nt	nt	nt	i
CCOc1cc(S(=O)(=O)N2CCCCCC2)ccc1F	i	i	i	87	i
COCCNC(=O)c1ccc2c(c1)nc(C)n2-c1cc(OC)c(OC)c(OC)c1	i	i	i	i	i
O=C(NCCC(c1ccccc1)c1ccccc1)c1ccc(Br)o1	i	74	i	67	i
Cc1ccc(CNc2ccc3c(c2)ncn3C)cc1	i	i	i	62	i
CC(C)Oc1ccc(C(=O)N/N=C/c2ccc(-c3ccc(S(=O)(=O)Nc4ncccn4)cc3)o2)cc1	i	83.8	i	i	i
CCn1c(SCC(=O)c2ccc(C)cc2)nnc1-c1ccncc1	i	i	i	i	i
COc1ccc(C2Nc3ccccc3C(=O)N2c2ccc(C)cc2)cc1Cn1nnc2ccccc21 (stereo not drawn)	i	81	i	51	i
CCN(CC)C(=O)C1CCN(S(=O)(=O)c2ccc3oc4ccccc4c3c2)CC1	i	i	i	i	i
CCc1cccc(CC)c1-n1c(SCn2nnc3ccccc3c2=O)nnc1-c1cccnc1	i	93.3	i	96.2	i
Cc1cc2ncn(C(=O)N3CCCC3)c2cc1C	nt	nt	nt	nt	i
C/C(O)=C(/C#N)c1nc2ccccc2[nH]1	i	i	i	i	i
CC(C)C(NC(=O)C1CCCCC1)C(=O)Nc1ccc2c(c1)OCCO2 (stereo not drawn)	i	i	i	i	i
SMILES	CYP2C19 act	CYP2C9 inhib	CYP2C9 activ	CYP2C19 inh	EphB4 ephrin blk
COc1ccc(CCNc2nncc(=O)[nH]2)cc1OC	i	i	i	i	i
O=C(Nc1nncs1)C1COc2ccccc2O1 (stereo not drawn)	i	i	i	i	i
CCOC(=O)c1c(N)sn(-c2ccccc2)c1=S	i	i	i	i	i
CC(C)N(CCNS(=O)(=O)c1ccc(Cl)cc1)C(C)C	i	54	i	i	i
O=C(Cn1nnc(-c2cc(Cl)ccc2-n2cnnn2)n1)N1CCCc2ccccc21	i	i	i	i	i
CCOc1ccc(S(=O)(=O)NCc2ccc(F)cc2)c2cccnc12	i	i	i	51	i
O=C(CCN1C(=O)c2ccccc2C1=O)NCCC1=CCCCC1	nt	nt	nt	nt	i
O=C(OCc1ccccc1)C1=[N+]([O-])OC(C(=O)OCc2ccccc2)C1c1c[nH]c2ccccc12 (stereo not drawn)	i	95.9	i	83.7	i
Brc1ccc(-c2nc3ncccn3c2NC2CCCCC2)o1	i	56	i	i	i
